Compound activity: PubChem BioAssay, National Center for Advancing Translational Sciences (NCATS)
KB-3-1 tox = kills parental KB-3-1 adenocarcinoma cells | AID 1347075 | 400,000 tested, 1.4% active | KB-3-1 viability, CellTiter-Glo ATP luminescence, 72 h | Potency, µM (top dose mostly 46.1 µM), usual class: cytotoxic; also: % is scaled to controls: 0 for no effect and ±100 for the full control effect; nearly all actives have a fitted effect of over 60% in size
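Here the drug-naive KB-3-1 line serves as comparator for MDR sub-line selectivity; cells received compound titrations, 72 h at 37 °C, then CellTiter-Glo readout.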
KB-V1 MDR tox = KB-V1 MDR subline cytotoxicity; KB-V1 MDR cells viability, CellTiter-Glo, 72 h; Potency, µM (highest dose often 46.1 µM), usual class: cytotoxic; 400,000 tested, 3.4% active; AID 1347076; also: % is scaled to controls: 0 for no effect and ±100 for the full control effect; nearly all actives have a fitted effect of over 60% in size
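qHTS viability screen in drug-selected KB-V1 MDR cells: 72 h compound treatment at 37 degrees C, ATP luminescence end point.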
SW480 rerep = induces DNA re-replication in SW480 colon adenocarcinoma cells; SW480 DNA re-replication, Hoechst DNA content imaging, 48 h; Potency, µM (highest dose often 46.1 µM), without a hit: at the top dose re-replication activation, usual class: activators; 340,000 tested, 1.8% active; also: % of control where 0% means no effect; nearly all actives have a fitted effect of over 55% in size
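First, 250 cells per well were seeded. Next, compound or vehicle (23 nL) was pinned in, plates sat 48 hr at 37 C. Finally Hoechst was added for 40 min before fluorescence scanning.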
PINK1 modulator = modulators of PINK1 expression; PINK1 immunofluorescence, high-content cytometry, 24 h; Potency, µM (highest dose often 76.6 µM), for inactives: at the highest dose activation (PINK1 increase), most hits filed as activators; 410,000 tested, 0.2% active; active = well fitted activation curve with a large enough effect; inconclusive = small, poorly fitted or top-dose-only effect; cell line not stated here; also: % of control where 0% means no effect; nearly all actives have a fitted effect of over 65% in size
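Stable cell line treated 24 h with compounds at 5 concentrations (CCCP controls), then fixed and immunostained for PINK1 plus nuclear and cell stains; PINK1 immunofluorescence quantified by laser-scanning microplate cytometry.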
MCF10A rereplic = induces DNA re-replication in MCF 10a normal breast cells. 350,000 tested, 2.9% active. Potency, µM (series often up to 46.1 µM), for the others: at the highest dose activity, positive = re-replication, actives largely listed as activators. AID 624296. MCF 10A DNA re-replication, Hoechst nuclear intensity, 48 h; also: % of control where 0% means no effect; nearly all actives have a fitted effect of over 50% in size
ALOX12 inh = blocks human arachidonate 12S-lipoxygenase; P18054; 580,000 tested, 1.1% active; Potency, µM (highest dose often 108 µM), without a hit: at the top dose activity change, negative = inhibition, actives largely listed as inhibitors; purified 12hLO, xylenol orange hydroperoxide absorbance; AID 1671190; also: % is scaled to controls: 0 for no effect and ±100 for the full control effect
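Purified human 12hLO (150 nM final) in 25 mM Hepes, 0.01% Triton X-100, pH 7.0 was preincubated 15 min at room temperature with compound. Then 40 uM arachidonic acid was added, 30 min. Hydroperoxide was read by Fe-XO absorbance ratio 573/405 nm.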
An asterisk follows results filed as active; i = inactive; ? = inconclusive; . = not tested or not shown; [ ] = another dose, or the depositor's remark. Hits are enriched below; roughly 5.8% of the tested compounds scored in any of these assays. Unless noted, calls follow the shape of the dose curve; as a rule, active = well fitted curve in the direction sought with a large enough effect; inconclusive = small, poorly fitted or top-dose-only effect, or another doubt; inactive = no such curve, though single readings can be large; an effect the other way counts as inactive or inconclusive. Potency is read from the fitted curve at half-maximal effect.

SMILES	KB-3-1 tox	KB-V1 MDR tox	SW480 rerep	PINK1 modulator	MCF10A rereplic	ALOX12 inh
Cc1n(Cc2ccccc2)c2cc([N+](=O)[O-])ccc2[n+]1Cc1ccccc1	i	i	1%	1%	-6%	-7%
COc1ccc(-c2cc(C(F)(F)F)c(C#N)c(SCC(=O)Nc3nc(C)co3)n2)cc1	i	i	?	8.9µM*	?	-22%
CCC(C(=O)N1CCN(c2ccccc2OC)CC1)c1ccccc1 (centres undefined)	?	21µM*	-703%	-1%	?	18%
Cc1ccc(S(=O)(=O)N2CCN(c3ccc(C(=O)N4CCOCC4)cc3[N+](=O)[O-])CC2)cc1	i	2.9µM*	-6%	11%	?	-5%
N#C/C(=C\c1cn(CC(=O)NCc2ccco2)c2ccccc12)C(=O)NC1CC1	.	.	.	.	.	-68%
Cc1ccc(NC(=O)CCc2ncc(-c3ccccc3)o2)nc1	.	.	.	.	.	0%
Cn1c(NCC2CCCCC2)nc2cc(-c3ccsc3)sc2c1=O	18µM*	i	.	5%	.	-26%
COc1cccc(/C=N/NC(=O)CSc2ccccc2C)c1O	?	6.5µM*	?	-1%	?	-25%
COc1ccc(S(=O)(=O)N2CCCC(C(=O)Nc3cccnc3)C2)cc1Cl (centres undefined)	16µM*	?	-2%[9.22 µM]	-2%	?	?
O=C(CN1CCN(S(=O)(=O)c2ccc3ccccc3c2)CC1)Nc1ccc(N2CCOCC2)cc1	i	i	-3%	0%	3%	-6%
Cc1ccc(S(=O)(=O)N2CCN(C(=O)CSC(=S)N3CCCC3)CC2)c(C)c1	i	?	0%	9%	0%	1%
Cc1ccccc1OC(C)C(=O)Nc1ccc(S(=O)(=O)N2CCCC2)cc1 (centres undefined)	.	.	-3%	1%	?	2%
Cc1c(C(=O)N2CCN(c3ccc(F)cc3)CC2)sc2nc(-c3ccccc3)cn12	i	i	-6%	7%	19%	0%
CCC(=O)Nc1ccc(S(=O)(=O)NCCn2nc(-c3ccccc3)ccc2=O)cc1	.	.	.	.	.	40%
COCCN1CCn2c(nc3cc(C(=O)NC(C)C)ccc32)C1	.	.	.	.	.	-16%
N=c1oc2c3c4c(cc2cc1C(=O)Nc1ccccc1)CCCN4CCC3	i	i	1.4µM*	11µM*	4.1µM*	.
Cc1ccc(-n2nc3ccc(N)cc3n2)cc1	i	i	16µM*	1%	?	13%
COc1ccc(C(C)=O)cc1COc1cccnc1[N+](=O)[O-]	i	15µM*	?	11%	?	-10%
Oc1c(Br)cc(C=Nc2ccc3nc(-c4ccccc4)[nH]c3c2)c(O)c1Br	i	i	?	-2%	21µM*	-32%
O=C(NCc1ccccc1Cn1cccn1)c1cn[nH]c1-c1ccccc1	.	.	.	.	.	-1%
CCOc1ccc(CCNC(=O)c2ccc(C)c(S(=O)(=O)N3CCOCC3)c2)cc1OCC	?	21µM*	-5%	2%	0%	9%
O=C(c1ccncc1)N1CCCCCC1c1nnc(-c2ccccc2)o1 (centres undefined)	.	.	.	.	.	22%
Cc1ccccc1OCCN(C)C(=O)NCc1ccc(S(N)(=O)=O)cc1	.	.	.	.	.	-3%
O=C(COC(=O)CSc1ccc(F)cc1)NCc1ccco1	?	?	11%	-1%	-1%	-14%
CCCn1c(C(O)c2ccc3c(c2)OCO3)nc2ccccc21 (centres undefined)	i	i	15µM*	1%[38.3 µM]	?	8%
CCOC(=O)c1cnc(-n2cc(C)cn2)nc1Nc1ccccc1OC	?	1.8µM*	10%	54%[38.3 µM]	18%	-14%
NC(=O)c1ccccc1OCC(=O)N1CCc2ccccc2C1	i	?	10µM*	3%	2%	-1%
CC1CCCCN1C(=O)c1ccc(CN2C(=O)NC3(CCS(=O)(=O)CC3)C2=O)cc1 (centres undefined)	.	.	.	.	.	7%
O=S(=O)(NC[C@H]1O[C@@H](CO)[C@@H](O)[C@H]1N1CCOCC1)c1ccccc1	.	.	.	.	.	-2%[176 µM]
CSc1ccc(Cn2c(C)c(C(=O)NCc3cccc(Cl)c3)sc2=O)cc1	i	9.2µM*	.	0%	.	4%
